Test results: PubChem BioAssay

target: Concanavalin-A (Canavalia ensiformis) (UniProt P02866); assay: ConA small-molecule binders, primary screen, artefact control for SMM control protein annotation, biochemical, small-molecule microarray, Alexa647 label, 635 nm (AID 1127); settings: ConA-A647 binding fluorescence, higher = more signal;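 further: z combines 667 nm emission intensity with signal-to-noise across three replicate slides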
Sequence (P02866 whole entry, looked up): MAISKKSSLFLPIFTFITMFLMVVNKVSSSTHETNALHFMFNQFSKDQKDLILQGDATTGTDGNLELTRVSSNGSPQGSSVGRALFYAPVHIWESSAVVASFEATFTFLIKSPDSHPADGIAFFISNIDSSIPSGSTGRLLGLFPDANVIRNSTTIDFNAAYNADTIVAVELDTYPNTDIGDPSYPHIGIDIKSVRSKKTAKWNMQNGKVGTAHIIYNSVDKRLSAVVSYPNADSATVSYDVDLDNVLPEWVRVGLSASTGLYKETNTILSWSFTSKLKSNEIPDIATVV

Structure (SMILES) | composite z-score
O=C1C2C=CC(C(O)c3cc(C(F)(F)F)cc(C(F)(F)F)c3)N(Nc3ccc([N+](=O)[O-])cc3)C2C(=O)N1c1ccccc1 (stereo unspecified) | 1.15
COCCOC(=O)N1C(=O)[C@@]2(c3cc(C#CC4(O)CCCCCC4)ccc31)[C@H](C(=O)N1CCCCCCC1)[C@H]1C(=O)O[C@H](c3ccccc3)[C@H](c3ccccc3)N1[C@@H]2c1ccc(OCCO)cc1 | 1.14
CC(C)CNC(=O)[C@@H]1c2ccccc2C(=O)N(Cc2cc(F)cc(C(F)(F)F)c2)[C@H]1c1ccc(CO)cc1 | 0.0535
CCOC(=O)[C@H]1C/C=C/C[C@H](C(=O)OCC)C(=O)O[C@H]2[C@@H](OC)O[C@H](CO)[C@@H](OC(=O)CCc3ccccc3)[C@@H]2OC1=O | -0.233
C=CC[C@@]1(C(=O)O)N=C(c2ccc(OCCCO)cc2)O[C@@H]1c1ccccc1 | -0.587
CCOC(=O)[C@@H]1[C@@H]2C(=O)N(CC)C(=O)[C@@H]2C[C@@H]1Sc1ccccc1 | 0.563
CC(C)CN1C(=O)[C@@]2(c3ccc([N+](=O)[O-])cc3)CC(=O)N(CC34CC5CC(CC(C5)C3)C4)[C@@H]2c2ccc(CO)cc21 | 0.436
C=CC[C@@]1(C(=O)N2CCCCC2)N=C(c2ccc(OCCCO)cc2)O[C@@H]1c1ccccc1 | 0.357
C=CCOC(=O)[C@H]1[C@@H]2C(=O)O[C@@H](c3ccccc3)[C@@H](c3ccccc3)N2[C@@H](c2ccc(OCCOC(=O)[C@H]3C[C@H]4C(=O)N[C@@H](Cc5ccccc5)C(=O)N4[C@H]3c3ccc(O)cc3)cc2)[C@]12C(=O)Nc1ccc(I)cc12 | 1.14
C=CC[C@@]12N=C(c3ccc(OCCCO)cc3)O[C@@H]1c1ccccc1N(CCS(=O)(=O)c1ccccc1)C2=O | 1.17
CC(C)N1CC=CC23O[C@@H]4C=CCCOC(=O)C4[C@H]2C(=O)N(CCO)[C@@H]3C1=O (stereo partly specified) | 0.172
CCOC(=O)C[C@H]1[C@H](OC(=O)c2ccc(-c3ccccc3)cc2)[C@@H](NC(=O)C2CCCCC2)c2cc(OCCCO)ccc2N1C(=O)c1ccccc1 | 0.949
C=CCN1Cc2ccccc2C[C@@]2(N=C(c3ccc(OCCCO)cc3)O[C@H]2c2ccccc2)C1=O | 1.14
O=C1O[C@H](c2ccccc2)[C@H](c2ccccc2)N2[C@H]1[C@@H](C(=O)O)[C@]1(C(=O)Nc3ccccc31)[C@H]2c1ccc(O)cc1 | 0.586
CN(C)CCCNC(=O)[C@@]1(C)c2ccccc2C(=O)N(Cc2cc(C(F)(F)F)cc(C(F)(F)F)c2)[C@H]1c1ccc(CO)cc1 | -1.04
CCOC(=O)C[C@H]1[C@H](OC(=O)c2ccc(C(=O)c3ccccc3)cc2)[C@@H](NC(=O)c2ccc3ccccc3c2)c2cc(OCCCO)ccc2N1C(=O)c1ccccc1 | 1.04
Cc1c(NC(=O)/C(C#N)=C/C=C/c2ccccc2[N+](=O)[O-])c(=O)n(-c2ccccc2)n1C | 0.761
C=CC[C@]12N=C(c3ccc(OCCCO)cc3)O[C@H]1c1ccccc1N(C)C2=O | 0.989

Structure (SMILES) | composite z-score
CC(C)CCC[C@@H](C)[C@H]1CC[C@@]2(C)C3=C(CC[C@]12C)[C@@]1(C)CC[C@H](OC(=O)c2ccc(Br)cc2)C(C)(C)C1CC3 (stereo partly specified) | 0.291
Cc1ccc(F)cc1S(=O)(=O)N[C@@H]1CCN(Cc2ccc(Oc3ccccc3)cc2)C1 | -0.905
COC(=O)[C@H](Cc1ccccc1)N1CC(/C=C/C2CC2)=C[C@@H]1[C@@H](O)Cc1ccccc1 | 1
CCN(CC)c1ccc(N2CC=CC34O[C@@H]5/C=C\CCC(C)OC(=O)C5[C@H]3C(=O)N(CCO)[C@@H]4C2=O)cc1 (stereo partly specified) | -0.242
Cc1ccc(S[C@]2(C(=O)NC3CC3)CC(=O)N(Cc3ccccc3Cl)[C@@H]2c2ccc(CO)cc2I)cc1 | 0.904
C[C@]1(C(=O)NCCN2CCOCC2)c2ccccc2C(=O)N(Cc2ccc(OC(F)(F)F)cc2)[C@H]1c1ccc(CO)cc1 | 0.392
C[C@H]1C2=C3C(CC[C@H]4C(OCc5ccc(F)cc5C(F)(F)F)OC[C@](C)([C@@H]34)N(C(=O)OC(C)(C)C)C2)C2COC(=O)OCC21 (stereo partly specified) | 1.1
COCCOC(=O)N1C(=O)[C@@]2(c3cc(C#CCNC(N)=O)ccc31)[C@H](C(=O)N1CCCCCCC1)[C@H]1C(=O)O[C@H](c3ccccc3)[C@H](c3ccccc3)N1[C@@H]2c1ccc(O)cc1 | 1.03
Cc1ccc(C(C)CC(O)C2C=CC3C(=O)N(c4ccccc4)C(=O)C3N2Nc2ccc(C(C)C)cc2)o1 (stereo unspecified) | 1.15
CC=CC(O)C1C=CC2C(=O)N(C)C(=O)C2N1Nc1ccc([N+](=O)[O-])cc1[N+](=O)[O-] (stereo unspecified) | 0.458
O=C(O)[C@]1(Cc2ccccc2)N=C(c2ccc(OCCCO)cc2)O[C@@H]1c1ccccc1 | 0.0277
[N-]=[N+]=NCc1ccccc1[C@H]1OC(c2ccc(OCCCO)cc2)=N[C@@]1(CCS(=O)(=O)c1ccccc1)C(N)=O | 1.2
Cc1c(NC(=O)/C(C#N)=C/C=C/c2ccc(N(C)C)cc2)c(=O)n(-c2ccccc2)n1C | 1.1
COc1ccc([Si](C)(C)[C@@H]2[C@@H](CCO)O[C@]3(C(=O)N(Cc4cccc(N5C(=O)c6cccc7cccc5c67)c4)c4ccccc43)[C@H]2C)cc1 | 0.48
COc1c(C)cc(-c2cc3c(c(Cc4ccccc4)n2)[Si](C(C)C)(C(C)C)OC3)cc1C | 0.0652
CON(C)C(=O)C=C1C[C@@H](c2cccc(Cl)c2)O[C@@H](c2cccc(Cl)c2)O1 | 1.01
COc1ccc(NN2C(C(O)c3ccccn3)C=CC3C(=O)N(C4CCCCC4)C(=O)C32)cc1 (stereo unspecified) | 1.14
CC(=O)n1cc(C(O)C2C=CC3C(=O)N(c4ccccc4)C(=O)C3N2Nc2ccccc2)c2ccccc21 (stereo unspecified) | 0.183
